Data on 5 compounds can be found in PubChem BioAssay.

Calls of active or inactive are those of the source.

A short description of assay [1]: small molecules captured by biotinylated probe aFSTL3 – biochemical, small-molecule microarray, fluorescence 635/667, stem cell growth factor project, primary screen (AID 1064).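 Further: measures binding of the biotinylated anti-FSTL3 antibody to printed compounds.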 As to conditions: higher = more signal.
Assay [2] can be described thus: binders from COS7 lysate, DM2A8 probe, primary screen, torsin A project, cell lysate, small-molecule microarray, fluorescence 635/667 (AID 1065). As to conditions: higher = more signal, COS7 lysate expressing mutant human TOR1A.
Assay [3] can be described thus: small molecules captured by biotinylated probe aFGF2 – biochemical, small-molecule microarray, fluorescence 635/667, stem cell growth factor project, primary screen (AID 1067).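 Further: measures binding of biotinylated aFGF2 protein to printed compounds on slides; z-score merges feature fluorescence and signal-to-noise across triplicate slides.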 The note with it: higher = more signal.
Assay [4] is described as follows: small molecules captured by biotinylated probe aFGF10 – biochemical, small-molecule microarray, fluorescence 635/667, stem cell growth factor project, primary screen (AID 1071).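 Further: score merges 667 nm spot intensity and signal to noise from triplicate slides.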 As to conditions: higher = more signal.
Assay [5] deals with Neurogenic locus notch homolog protein 2 (Homo sapiens) (UniProt Q04721). Description: small molecules binding Notch2 protein – biochemical, small-molecule microarray, 635 nm fluorescence, stem cell growth factors, primary screen (AID 1073). The note with it: higher = more signal.
Assay [6] has as its target Pro-neuregulin-1, membrane-bound isoform (Homo sapiens) (UniProt Q02297). Description: small molecules binding neuregulin-1 protein – biochemical, small-molecule microarray, fluorescence 635/667, psychiatric disease protein project, primary screen (AID 1075).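 Further: score combines 667 nm spot fluorescence with signal to noise.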 As to conditions: NRG1 binding, 635 nm fluorescence, higher = more signal.
Assay [7] deals with Neuregulin-1 EGF-like domain. Description: small molecules binding NRG1 EGF domain – biochemical, small-molecule microarray, 635 nm fluorescence, primary screen (AID 1081).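 Further: binding of the protein to compounds printed on small-molecule microarray slides.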 The note with it: higher = more signal.
A short description of assay [8]: FRG1 expression reporter modulators in myotubes – cell-based, C2C12 myotubes, firefly/Renilla luciferase, luminescence, FRG1 inhibition for FSHD, primary screen (AID 1084). As to conditions: FRG1 promoter luciferase, higher = more signal, called active from +8 up or from −8 down.
Assay [9] in a line: small molecules captured by biotinylated probe aFST – biochemical, small-molecule microarray, fluorescence 635/667, stem cell growth factor project, primary screen (AID 1086).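 Further: score merges 667 nm fluorescence with signal-to-noise of each printed compound spot.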 As to conditions: higher = more signal.
Assay [10] is described as follows: binders of probe aHhip on microarray, primary screen, stem cell growth factor project, biochemical, small-molecule microarray, fluorescence 635/667 (AID 1087).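 Further: score merges spot fluorescence at 667nm with spot signal to noise ratio.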 As to conditions: higher = more signal.
For assay [11], the system named is PRMT1 (protein arginine N-methyltransferase 1). Kind of assay: small molecules binding arginine methyltransferase PRMT1 – biochemical, small-molecule microarray, 635 nm fluorescence, primary screen (AID 1088).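 Further: binding of Prmt1 protein to compounds spotted on small-molecule microarray slides.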 As to conditions: higher = more signal.
Assay [12] in a line: growth effects on S. cerevisiae YJM789 – YJM789 clinical isolate, OD600, 24 h, basal, primary screen (AID 1089).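 Further: growth of clinical yeast isolate S. cerevisiae YJM 789 seeded 1000 cells per well; test concentration not given here.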 The note with it: higher = more signal, called active from +8 up or from −8 down.
Assay [13] is described as follows: S. pombe growth modifiers, basal conditions – strain 972, OD600, 24 h, no modulator, primary screen (AID 1090).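 Further: basal condition with compound alone and no growth modifier present; test concentration not given here.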 As to conditions: S. pombe 972 growth, higher = more signal, called active from +8 up or from −8 down.
Assay [14] is described as follows: budding yeast growth modifiers under rapamycin – strain BY4716, OD600, 96 h, primary screen (AID 1091). Further: test concentration not given here. The note with it: S. cerevisiae BY4716 + rapamycin, higher = more signal, called active from +8 up or from −8 down.
Assay [15] deals with Torsin-1A-interacting protein 2 (Homo sapiens) (UniProt Q8NFQ8). Kind of assay: small molecules binding lysate-expressed LULL1 – cell lysate, human LULL1 lysate, 635/667 nm fluorescence, primary screen (AID 1092).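 Further: probe is lysate of COS7 cells overexpressing human LULL1; score merges per-feature 667 nm fluorescence with signal-to-noise.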 The note with it: small-molecule microarray, hLULL1 lysate binding, 635 nm fluorescence; higher = more signal.
A short description of assay [16]: optical density change of DRC41 E. coli – strain DRC41, OD650, 24 h, E. coli filamentation project, primary screen (AID 1093).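 Further: MC1000 strain lacking acrAB efflux and sulA so SOS filamentation is blocked; test concentration not given here.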 As to conditions: E. coli DRC41 growth, higher = more signal, called active from +8 up or from −8 down.
Assay [17] can be described thus: probe aLefty2 binding to arrayed compounds – biochemical, biotinylated probe, 635/667 nm fluorescence, primary screen (AID 1094).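 Further: score merges spot fluorescence near 667 nm with spot signal-to-noise ratio.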 The note with it: small-molecule microarray, higher = more signal.
Assay [18] deals with Noggin (protein binding on small-molecule microarray). Description: small molecules binding Noggin protein – biochemical, 635/667 nm fluorescence, primary screen (AID 1095).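 Further: score merges 667 nm feature fluorescence with signal to noise over triplicate slides.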 As to conditions: 635 nm fluorescence, higher = more signal.
Assay [19] addresses Neurogenic locus notch homolog protein 3 (Homo sapiens) (UniProt Q9UM47). Kind of assay: small molecules binding NOTCH3 protein – biochemical, 635/667 nm fluorescence, primary screen (AID 1096). The note with it: small-molecule microarray, 635 nm fluorescence, higher = more signal.
The nature of assay [20]: probe aEGFR binding to arrayed compounds – biochemical, biotinylated probe, 635/667 nm fluorescence, primary screen (AID 1097).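 Further: probe is a biotinylated anti-EGFR antibody binding compounds printed on slides; score combines fluorescence near 667 nm and signal to noise of each spot.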 As to conditions: small-molecule microarray, higher = more signal.

Neurogenic locus notch homolog protein 2 (Homo sapiens), sequence (Q04721 whole entry, looked up, canonical isoform): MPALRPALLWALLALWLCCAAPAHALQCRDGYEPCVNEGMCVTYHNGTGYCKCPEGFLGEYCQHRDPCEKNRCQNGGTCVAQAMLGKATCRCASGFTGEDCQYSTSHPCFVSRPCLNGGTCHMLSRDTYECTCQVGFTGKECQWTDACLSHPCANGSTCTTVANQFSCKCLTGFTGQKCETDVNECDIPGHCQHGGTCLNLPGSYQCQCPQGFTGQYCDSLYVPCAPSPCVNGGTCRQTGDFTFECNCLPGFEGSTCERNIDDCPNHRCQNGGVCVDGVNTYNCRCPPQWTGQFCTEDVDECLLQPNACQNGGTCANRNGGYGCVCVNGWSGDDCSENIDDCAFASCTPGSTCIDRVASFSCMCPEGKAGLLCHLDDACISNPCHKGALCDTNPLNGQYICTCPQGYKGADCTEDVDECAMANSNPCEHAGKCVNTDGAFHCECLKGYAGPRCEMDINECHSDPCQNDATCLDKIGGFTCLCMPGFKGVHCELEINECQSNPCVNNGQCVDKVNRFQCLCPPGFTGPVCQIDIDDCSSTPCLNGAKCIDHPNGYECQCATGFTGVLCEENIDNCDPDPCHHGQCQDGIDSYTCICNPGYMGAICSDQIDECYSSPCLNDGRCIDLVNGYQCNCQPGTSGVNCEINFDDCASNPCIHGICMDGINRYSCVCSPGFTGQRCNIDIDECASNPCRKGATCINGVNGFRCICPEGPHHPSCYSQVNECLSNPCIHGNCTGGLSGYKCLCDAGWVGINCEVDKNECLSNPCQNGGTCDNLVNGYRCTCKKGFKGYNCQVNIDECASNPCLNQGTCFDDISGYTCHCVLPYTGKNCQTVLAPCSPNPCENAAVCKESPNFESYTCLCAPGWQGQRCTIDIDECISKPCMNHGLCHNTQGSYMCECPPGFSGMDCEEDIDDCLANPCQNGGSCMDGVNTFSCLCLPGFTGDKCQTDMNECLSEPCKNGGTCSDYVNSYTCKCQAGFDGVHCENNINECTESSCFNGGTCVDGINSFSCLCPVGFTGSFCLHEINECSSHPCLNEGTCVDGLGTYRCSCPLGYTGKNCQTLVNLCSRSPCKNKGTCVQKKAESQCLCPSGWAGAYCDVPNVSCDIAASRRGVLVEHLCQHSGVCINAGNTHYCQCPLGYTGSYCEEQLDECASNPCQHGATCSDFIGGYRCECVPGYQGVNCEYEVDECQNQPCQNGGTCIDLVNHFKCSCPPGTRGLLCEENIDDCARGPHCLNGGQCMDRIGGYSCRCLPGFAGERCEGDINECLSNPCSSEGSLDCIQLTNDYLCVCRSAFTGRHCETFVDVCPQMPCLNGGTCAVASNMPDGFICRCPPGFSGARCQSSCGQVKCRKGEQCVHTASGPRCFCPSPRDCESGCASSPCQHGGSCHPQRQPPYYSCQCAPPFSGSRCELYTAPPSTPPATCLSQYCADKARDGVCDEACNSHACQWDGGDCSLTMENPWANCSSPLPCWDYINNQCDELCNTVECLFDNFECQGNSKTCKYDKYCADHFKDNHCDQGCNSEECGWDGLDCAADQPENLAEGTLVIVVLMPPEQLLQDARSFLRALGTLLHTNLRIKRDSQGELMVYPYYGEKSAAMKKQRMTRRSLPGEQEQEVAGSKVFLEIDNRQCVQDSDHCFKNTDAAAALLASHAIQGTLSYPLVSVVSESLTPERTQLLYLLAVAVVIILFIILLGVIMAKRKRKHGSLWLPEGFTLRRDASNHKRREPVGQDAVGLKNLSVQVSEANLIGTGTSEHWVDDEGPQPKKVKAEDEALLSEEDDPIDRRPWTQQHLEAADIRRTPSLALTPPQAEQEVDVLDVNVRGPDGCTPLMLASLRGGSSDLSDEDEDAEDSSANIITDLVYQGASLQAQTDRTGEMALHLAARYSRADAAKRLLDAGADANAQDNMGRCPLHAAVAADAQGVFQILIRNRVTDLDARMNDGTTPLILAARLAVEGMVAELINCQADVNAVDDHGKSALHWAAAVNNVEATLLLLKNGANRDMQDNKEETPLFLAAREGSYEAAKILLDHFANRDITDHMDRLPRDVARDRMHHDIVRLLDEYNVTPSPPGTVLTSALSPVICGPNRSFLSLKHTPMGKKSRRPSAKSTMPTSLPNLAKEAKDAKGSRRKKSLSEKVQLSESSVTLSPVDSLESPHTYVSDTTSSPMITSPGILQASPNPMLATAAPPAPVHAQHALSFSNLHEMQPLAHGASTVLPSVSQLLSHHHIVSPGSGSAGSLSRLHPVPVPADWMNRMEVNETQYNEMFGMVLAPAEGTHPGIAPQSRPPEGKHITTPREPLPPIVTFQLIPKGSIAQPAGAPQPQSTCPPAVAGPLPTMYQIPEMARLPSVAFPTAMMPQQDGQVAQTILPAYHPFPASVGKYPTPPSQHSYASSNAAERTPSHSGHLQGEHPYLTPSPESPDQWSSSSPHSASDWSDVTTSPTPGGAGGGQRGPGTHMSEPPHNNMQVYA
Pro-neuregulin-1, membrane-bound isoform (Homo sapiens), sequence (Q02297 whole entry, looked up, the tested form may be a part, canonical isoform): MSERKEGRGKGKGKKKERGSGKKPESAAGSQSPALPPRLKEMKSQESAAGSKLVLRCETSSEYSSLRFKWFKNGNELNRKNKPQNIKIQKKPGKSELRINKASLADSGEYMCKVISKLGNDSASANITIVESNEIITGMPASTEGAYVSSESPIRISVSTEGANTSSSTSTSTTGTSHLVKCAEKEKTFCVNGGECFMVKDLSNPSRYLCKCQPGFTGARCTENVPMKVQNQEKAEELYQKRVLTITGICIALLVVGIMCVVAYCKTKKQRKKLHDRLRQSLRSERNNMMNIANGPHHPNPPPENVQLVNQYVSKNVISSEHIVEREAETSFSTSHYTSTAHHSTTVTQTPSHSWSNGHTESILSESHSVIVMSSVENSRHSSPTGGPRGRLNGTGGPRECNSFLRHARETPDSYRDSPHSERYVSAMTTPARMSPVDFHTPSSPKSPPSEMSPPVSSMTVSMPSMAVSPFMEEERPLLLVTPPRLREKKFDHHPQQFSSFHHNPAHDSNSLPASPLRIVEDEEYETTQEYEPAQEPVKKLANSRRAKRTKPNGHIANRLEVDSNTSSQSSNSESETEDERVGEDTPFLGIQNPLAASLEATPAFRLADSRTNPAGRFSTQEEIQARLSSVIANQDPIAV
Torsin-1A-interacting protein 2 (Homo sapiens), sequence (Q8NFQ8 whole entry, looked up): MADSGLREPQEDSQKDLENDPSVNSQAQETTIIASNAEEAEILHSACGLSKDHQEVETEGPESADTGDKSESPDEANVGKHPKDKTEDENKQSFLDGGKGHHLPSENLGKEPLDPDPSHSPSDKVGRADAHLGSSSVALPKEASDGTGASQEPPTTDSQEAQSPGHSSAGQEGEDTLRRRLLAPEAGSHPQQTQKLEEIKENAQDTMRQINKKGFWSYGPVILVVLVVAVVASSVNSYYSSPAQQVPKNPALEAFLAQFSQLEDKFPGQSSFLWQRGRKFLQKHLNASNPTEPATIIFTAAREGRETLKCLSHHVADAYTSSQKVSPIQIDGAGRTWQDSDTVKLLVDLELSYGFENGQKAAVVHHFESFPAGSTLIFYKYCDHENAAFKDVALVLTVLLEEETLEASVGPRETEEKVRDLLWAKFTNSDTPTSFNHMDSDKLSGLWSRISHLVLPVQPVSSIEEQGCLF

Consider `Cc1c(NC(=O)/C(C#N)=C/c2ccccc2Cl)c(=O)n(-c2ccccc2)n1C`, for which the composite z-score is -0.183 in assay [1]; 0.0711 in [2]; -0.009 in assay [3]; 0.0417 in [4]; 0.935 in assay [5]; 0.888 in [6]. The composite z-score is 1.12 in [7]; 1.27 in assay [9]; -0.139 in assay [10]; 0.315 in assay [11]; 3.03 in assay [15]; -0.158 in assay [17]. Also, the composite z-score in assay [18] was 0.0603; in assay [19], 0.259; in assay [20] it was 0.0092. For the same compound, the z-score in assay [8] is 0.311 (inactive); in [12], -1.06 (inactive); in assay [13], -1.76 (inactive); in [14], -0.4 (inactive); in assay [16], 0.245 (inactive).
Take `[N-]=[N+]=NCc1ccccc1[C@@H]1OC(c2ccc(OCCCO)cc2)=N[C@]1(Cc1ccccc1N=[N+]=[N-])C(=O)N1CCCCC1`: the composite z-score is -0.0244 in assay [1]; 1.17 in [2]; -0.0599 in assay [3]; 0.227 in assay [4]; 1.55 in [5]; 1.16 in assay [6]. Moreover, the composite z-score was found to be 1.23 in assay [7]; 0.882 in assay [9]; 0.38 in assay [10]; 1.38 in assay [11]; 3.18 in assay [15]; 0.0216 in assay [17]. Further, the composite z-score in [18] is 0.345; in [19], 0.921; in assay [20], 0.706. Besides, the z-score in assay [8] is -0.878 (inactive); in assay [12], -0.0524 (inactive); in [13] it was -1.17 (inactive); in assay [14], 2.24 (inactive); in [16], 0.379 (inactive).
In the case of `CCOC(=O)C1=CC[C@@H](c2ccccc2)N(S(=O)(=O)c2ccc(C)cc2)[C@H]1c1cccc(OC)c1`, the composite z-score is 0.154 in assay [1]; -0.133 in [2]; 0.0182 in [3]; 0.31 in [4]; 1.34 in assay [5]; 1.28 in [6]. For the same compound, the composite z-score in assay [7] was 0.746; in assay [9] it was 0.648; in [10] it was -0.0203; in assay [11], 1.06; in assay [15], 2.19; in assay [17] it was 0.116. Further, the figures for the composite z-score in assay [18], in [19] and in assay [20] were -0.266, 0.618 and -0.0407, respectively. Also, the z-score in [8] was -2.57 (inactive); in assay [12], 0.498 (inactive); in assay [13], 1.52 (inactive); in [14], 2.05 (inactive); in [16], -0.439 (inactive).
`COC(=O)[C@@]1(Cc2ccc(F)cc2)[C@H]2c3cc(C(=O)N4CCCC4)n(CC4CC4)c3C[C@H]2CN1C(=O)c1ccccc1`: the composite z-score in assay [1] came to 0.349; in assay [2], 0.149; in assay [3], 0.0274; in assay [4], 0.427; in [5], 1.72; in assay [6], 2.05. Also, the composite z-score is 1.06 in assay [7]; 1.61 in assay [9]; 0.0274 in [10]; 0.649 in assay [11]; 3.32 in assay [15]; 0.329 in assay [17]. The composite z-score in [18] was determined as 0.577; in assay [19], 1.1; in assay [20] it was 0.358. In addition, the z-score is 0.108 (inactive) in [8]; -0.223 (inactive) in assay [12]; 0.64 (inactive) in [13]; 0.125 (inactive) in assay [14]; -0.475 (inactive) in assay [16].
Consider `CC(C)[C@H]1NC(=O)[C@@]23C(=O)N[C@@H](Cc4ccccc4)C2[C@H](C)[C@@]2(C)O[C@H]2C3/C=C/CCC/C=C/CNC(=O)[C@H](Cc2ccccc2)NC1=O` (stereo not given in full), for which the composite z-score in [1] is -0.245; in assay [2] it was 0.719; in assay [3], -0.147; in assay [4] it was -0.0587; in [5], 0.046; in assay [6], 1.57. The composite z-score is 1.22 in [7]; -0.419 in [9]; -0.319 in [10]; 0.776 in assay [11]; 2.47 in [15]; -0.232 in [17]. Moreover, the values for the composite z-score in assay [18], in assay [19] and in assay [20] were 1.22, 0.419 and -0.161, respectively. Besides, the z-score in assay [8] was 0.966 (inactive); in [12], 0.249 (inactive); in [13], -1.4 (inactive); in assay [14] it was -0.622 (inactive); in [16], 0.139 (inactive).
